Compounds without any hit were thinned out: in the full panel of roughly 83,000, 20% have a hit.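 Activity criterion: percent growth below 10, measured after cells in 96-well plates were exposed to a single compound concentration for 48 hours.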 A number with no mark means an inactive call. Calls of active or inactive are those of the source.
Assays:
Assay in all cases: NCI-60 one-dose screen, 48 h (100 = growth as untreated, 0 = no growth, -100 = all killed)
K-562 leukemia = details: 10 µM unless noted
MALME-3M melanoma = details: 10 µM unless noted
RXF 393 renal = details: 10 µM unless noted
SF-295 CNS = details: 10 µM unless noted
UACC-257 melanoma = details: 10 µM unless noted
M14 melanoma = details: 10 µM unless noted
SK-MEL-5 melanoma = details: 10 µM unless noted
UACC-62 melanoma = details: 10 µM unless noted
LOX IMVI melanoma = details: 10 µM unless noted
SK-MEL-2 melanoma = details: 10 µM unless noted
A498 renal = details: 10 µM unless noted
HL-60(TB) leukemia = details: 10 µM unless noted
CCRF-CEM leukemia = details: 10 µM unless noted
SR leukemia = details: 10 µM
OVCAR-4 ovarian = details: 10 µM unless noted
IGROV1 ovarian = details: 10 µM
OVCAR-3 ovarian = details: 10 µM unless noted
BT-549 breast = details: 10 µM
HCC-2998 colon = details: 10 µM unless noted
DU-145 prostate = details: 10 µM unless noted

Row | Compound | growth (K-562 leukemia) | growth (MALME-3M melanoma) | growth (RXF 393 renal) | growth (SF-295 CNS) | growth (UACC-257 melanoma) | growth (M14 melanoma) | growth (SK-MEL-5 melanoma) | growth (UACC-62 melanoma) | growth (LOX IMVI melanoma) | growth (SK-MEL-2 melanoma) | growth (A498 renal) | growth (HL-60(TB) leukemia) | growth (CCRF-CEM leukemia) | growth (SR leukemia) | growth (OVCAR-4 ovarian) | growth (IGROV1 ovarian) | growth (OVCAR-3 ovarian) | growth (BT-549 breast) | growth (HCC-2998 colon) | growth (DU-145 prostate)
1 | COc1cc[c]([Hg][Cl])cc1 | 17% | 47.3% | -42.2% (active) | 93.3% | 65.5% | 17% | 30.5% | 12.5% | -84.2% (active) | 39.9% | 84.8% | -22.4% (active) | -20.8% (active) | -10.3% (active) | 65.1% | 15.1% | -71.5% (active) | 45.5% | 88.7% | –
2 | O=C(C(=O)N1CCCC1)c1cn(CCCCCn2cc(C(=O)C(=O)N3CCCC3)c3ccccc32)c2ccccc12 | 68.8% | 109% | 108% | 93.9% | 102% | 95.9% | 75.9% | 65.3% | – | 114% | 94.1% | 109% | -26.6% (active) | 67.7% | 73% | 98.8% | 88.4% | 90% | 103% | 100%
3 | O=[N+]([O-])c1ccc(/C=C/C=C/c2ccc(S(=O)(=O)F)cc2)c(Cl)c1 | 96.1% | 102% | 92.2% | 93.1% | 96.5% | 100% | 97.9% | 94.9% | 102% | 84% | 100% | 91.9% | 85.8% | 77.9% | 87.5% | 104% | 109% | 100% | 106% | 107%
4 | ClCCN(CCCl)c1ccc(/C=C\c2ccnc3ccccc23)cc1 | 60.9% | 74.4% | 99% | 69.4% | 47.1% | 85.5% | 71.2% | 59.2% | 80.3% | – | 68.2% | 46.8% | 71% | 48.2% | 82.3% | 81.6% | 84% | 70.5% | 91.6% | 90.6%
5 | Oc1ccc2c3c1O[C@H]1c4[nH]c5ccccc5c4C[C@@]4(O)C(C2)N(CC2CC2)CC[C@]314 | 77.7% | 122% | – | 98.3% | 97.4% | 98.6% | 96.4% | 102% | 87.3% | 90.1% | 100% | 98.6% | 89.7% | 79.6% | 96.5% | 97.5% | 89.1% | 97.4% | 90% | 96.6%
6 | S=P(Nc1ccccc1)(Nc1ccccc1)c1ccccc1 | – | 142% | 98.5% | 102% | 102% | 97.7% | 92.1% | 84.2% | 89.1% | 105% | 70.6% | – | 95.3% | – | 104% | 101% | 103% | 101% | 93.6% | 122%
7 | COc1ccc(C(c2ccc(OC)cc2)C(Cl)(Cl)Cl)cc1 | 65.7% | 91.8% | 73.4% | 102% | 78.8% | 84.5% | 80.2% | 84.7% | – | 77.4% | 57.3% | 72.5% | 55.6% | 71.8% | – | 76.4% | – | 110% | 94.4% | 107%
8 | CC(C)CCC1(CCO)C(=O)NC(=S)NC1=O | 120% | – | 120% | 103% | 100% | 103% | 105% | 97.3% | 104% | 101% | 93.7% | 98.1% | 115% | 114% | 109% | 116% | 108% | 109% | 107% | 107%
9 | CCCCCCCCCCOc1ccc(C(=O)Oc2ccc(CSP3(=O)OCC4OC(n5ccc(=O)[nH]c5=O)C(F)C4OP(=O)(O)OCC4OC(n5cnc6c(N)ncnc65)C(F)C4O3)cc2)cc1 (configuration not stated) | 66.1% | 110% | 72.6% | 105% | 21.3% | 90.7% | 111% | – | 85.3% | 76.3% | 6.69% (active) | -12.8% (active) | 87.1% | 25.4% | 58.8% | 95.3% | 97.6% | 87.7% | 102% | 106%
10 | COc1cccc2c1C(=O)c1c(O)c3c(c(O)c1C2=O)CC(O)(/C(C)=N/NC(=O)CCC(=O)N/N=C(\C)C1(O)Cc2c(O)c4c(c(O)c2C(OC2CC(N)C(O)C(C)O2)C1)C(=O)c1c(OC)cccc1C4=O)CC3OC1CC(N)C(O)C(C)O1 (configuration not stated) | -60.2% [5 µM] (active) | -99.1% [5 µM] (active) | -56.7% [5 µM] (active) | -32.8% [5 µM] (active) | -17.8% [5 µM] (active) | -55.7% [5 µM] (active) | -100% [5 µM] (active) | -85.4% [5 µM] (active) | -35.3% [5 µM] (active) | -54.3% [5 µM] (active) | -69.1% [5 µM] (active) | -41.9% [5 µM] (active) | -25.2% [5 µM] (active) | – | -13.5% [5 µM] (active) | – | -47.3% [5 µM] (active) | – | -94.5% [5 µM] (active) | -30.5% [5 µM] (active)
11 | c1ccc(CCN2CCCCC2Cc2ccccc2)cc1 (configuration not stated) | 101% | 97.7% | 117% | 91.4% | 98.5% | – | 94.8% | 92.4% | 90.9% | 87.7% | 89.5% | 80.3% | 105% | 88.5% | 115% | 92.5% | – | 111% | 83.6% | –
12 | C[C@]12CCc3sc(-c4ccc(Cl)cc4)nc3C1=CC[C@@H]1[C@@H]2CC[C@]2(C)C(=O)CC[C@@H]12 | 7.44% (active) | 75% | -36.9% (active) | 5.96% (active) | 99% | 97.6% | 62.4% | 51.1% | 55.1% | – | 73.3% | 39% | 14.5% | 10.9% | 74% | 92.5% | 27.2% | 60.6% | 90.4% | 43.6%
13 | O=[N+]([O-])c1cccc([As]=[As]c2cccc([N+](=O)[O-])c2)c1 (configuration not stated) | -21.7% (active) | -89.1% (active) | -96.1% (active) | – | -94.4% (active) | -94.4% (active) | -100% (active) | -97.6% (active) | -55.4% (active) | -91.4% (active) | -98.8% (active) | -57% (active) | – | -32% (active) | -99.2% (active) | -57.8% (active) | -96.1% (active) | -97.7% (active) | -90.6% (active) | -100% (active)
14 | NC(Cc1ccc(O)cc1)C(=O)N/N=C/c1ccc(N(CCCl)CCCl)cc1 (configuration not stated) | 41.3% | – | 95.3% | 48.5% | 93.6% | 93.6% | 88.9% | 31.4% | 44.4% | 72.8% | 82.3% | 8.82% (active) | 27.9% | 18% | 90.6% | 63.4% | 101% | 73.3% | 87.2% | 69.2%
15 | Nc1ncnc2c1c(C(=O)NO)cn2C1OC(CO)C(O)C1O (configuration not stated) | -3.31% (active) | -41.1% (active) | -26.9% (active) | -47.6% (active) | -48% (active) | -53.8% (active) | -93% (active) | -86.1% (active) | -5.18% (active) | -18.7% (active) | -30.1% (active) | -43% (active) | -17.6% (active) | -7.79% (active) | 0.579% (active) | -71.1% (active) | -49.3% (active) | -0.861% (active) | -38.7% (active) | -32.1% (active)
16 | CC(C)(NC(=O)c1nn(CCCCCF)c2ccccc12)c1ccccc1 | 89.8% | 108% | 112% | 101% | 77% | 85.5% | 90.3% | 75.4% | 96.3% | 87% | 94.8% | 88.3% | 82.5% | 85.2% | 88.5% | 101% | – | 73.5% | 105% | 102%

Source: PubChem BioAssay (NCI)
